Laboratory results published in PubChem BioAssay (NCATS).
Several values for one entry are separate records, joined by “and”; a condition that tells them apart may be missing. Identical values can stand only once. Results filed as inconclusive are left out. The source holds several records for some structures; these can differ, active in one and inactive in another. Activity calls are given as the source filed them. Unless noted, the call rests on the fitted dose curve; in most records, active means well fitted curve in the direction sought with a large enough effect; inconclusive means small, poorly fitted or top-dose-only effect, or another doubt; inactive means no such curve, though single readings can be large; an effect the other way counts as inactive or inconclusive.

Tests used:
[1] = target: Guanine nucleotide-binding protein G(i) subunit alpha-1 (Homo sapiens) (UniProt P63096); assay: qHTS Assay for Inhibitors of RGS12 GoLoco Motif Activity (Green Fluorophore) (AID 879); conditions: Galphai1/FITC-RGS12 GoLoco peptide, fluorescence polarization; series mostly up to 57.1 µM;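 further: negative values mean loss of peptide binding seen as reduced polarization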
Outline: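 A drop in FITC polarization marked displacement of the FITC-tagged RGS12 GoLoco peptide (10 nM) from Gαi1 (50 nM). Compounds were incubated 10 min at room temperature in Tris pH 7.5 buffer containing 150 mM NaCl, 0.1 mM GDP and 0.05% NP40; unlabeled peptide titration served as control.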

[2] = target: Cytochrome P450 2C9 (Homo sapiens) (UniProt P11712); assay: qHTS Assay for Inhibitors and Substrates of Cytochrome P450 2C9 (AID 883); conditions: recombinant CYP2C9, luciferin-H luminescence, 60 min; series mostly up to 57.1 µM; further: nearly all actives have a fitted effect of over 60% in size; further: potency means the concentration at half of the fitted maximal effect
Outline: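 Signal: luciferase luminescence reporting luciferin produced by CYP2C9. Conditions: 10nM enzyme, Luciferin-H 100uM at KM, 25mM KPO4, 37C, 60 min NADPH-driven reaction. Reference: 57uM sulphaphenazole as 100% inhibition.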

[3] = target: Cytochrome P450 3A4 (Homo sapiens) (UniProt P08684); assay: qHTS Assay for Inhibitors and Substrates of Cytochrome P450 3A4 (AID 884); conditions: recombinant CYP3A4, Luciferin-PPXE luminescence; series mostly up to 57.1 µM; further: nearly all actives have a fitted effect of over 50% in size; further: potency means the concentration at half of the fitted maximal effect
Outline: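 Luminescent readout of luciferin produced by CYP3A4 (20 nM) dealkylation of Luciferin-PPXE, 25 uM (its KM). NADPH-driven reaction ran 60 min at RT after 10 min compound preincubation; data scaled to 57 uM ketoconazole as 100% inhibition.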

[4] = target: Cytochrome P450 2D6 (Homo sapiens) (UniProt P10635); assay: qHTS Assay for Inhibitors and Substrates of Cytochrome P450 2D6 (AID 891); conditions: recombinant CYP2D6, luciferin-ME EGE luminescence; series mostly up to 57.1 µM; further: nearly all actives have a fitted effect of over 60% in size; further: potency means the concentration at half of the fitted maximal effect
Outline: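 Luminescent read-out of luciferin formed by 5 nM human CYP2D6 demethylating 30 uM Luciferin-ME EGE (Km level) over 60 min at room temperature after NADPH regeneration addition. Data normalized to full inhibition by 1.43 uM quinidine.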

[5] = qHTS Assay for Identification of Small Molecule Antagonists for NFkB Signaling Pathway (AID 895; active means well fitted inhibition curve with a large enough effect in the signal ratio, with a control signal flat, not every such curve was filed as active; the % refers to the signal ratio; further: potency means the concentration at half of the fitted maximal effect); conditions: NFkB beta-lactamase reporter cells, FRET ratio 460/530, stimulated with 10 pM TNF alpha; series mostly up to 38.3 µM
Outline: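 ME-180 NFkB-bla cells (beta-lactamase under NFkB response element), plated overnight, treated with compound then 10 pM TNF alpha (about EC50) for 5 hrs at 37 C. LiveBLAzer FRET read at 460/530 nm emission, 405 nm excitation.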

[6] = target: Cytochrome P450 2C19 (Homo sapiens) (UniProt P33261); assay: qHTS Assay for Inhibitors and Substrates of Cytochrome P450 2C19 (AID 899); conditions: recombinant CYP2C19, luciferin-H EGE luminescence; series mostly up to 57.1 µM; further: nearly all actives have a fitted effect of over 60% in size; further: potency means the concentration at half of the fitted maximal effect
Outline: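 Signal comes from luciferase acting on luciferin released by CYP2C19-mediated hydroxylation of Luciferin-H EGE, 10uM (KM). Assay mix: 5nM enzyme, 50mM KPO4; 60 min at 37C with NADPH regeneration. Data normalized against 57uM ketoconazole.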

[7] = qHTS Assay for Identification of Small Molecule Antagonists for Thrombopoietin (TPO) Signaling Pathway (AID 918); conditions: TPO-dependent cell signaling reporter, antagonist mode; further: potency means the concentration at half of the fitted maximal effect; nearly all actives have a fitted effect of over 60% in size
Outline: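 Inhibition read as reduced luciferase luminescence after 24 h at 37 C in IL-3-deprived Ba/F3 cells carrying human TPO receptor and GPIIb-promoter reporter, stimulated with 26 pM TPO (final, its EC50) alongside compound.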

[8] = target: Muscarinic acetylcholine receptor M1 (Rattus norvegicus) (UniProt P08482); assay: qHTS Assay for Antagonists of Acetylcholine Muscarinic M1 Receptor: Measurement of IP-One Response (AID 944); conditions: CHO-M1 cells, IP-One HTRF, antagonist mode; series mostly up to 46.1 µM; further: nearly all actives have a fitted effect of over 75% in size
Outline: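 IP1 accumulation measured via TR-FRET between d2-IP1 and Eu-cryptate anti-IP1 antibody after carbachol (200 nM, EC80) stimulation for 30 min; rat M1-transfected CHO cells received compound 10 min before agonist.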

[9] = target: Pyruvate kinase (Leishmania mexicana) (UniProt Q27686); assay: qHTS Validation Assay for Inhibitors of Leishmania Mexicana Pyruvate Kinase (AID 945); conditions: purified L. mexicana pyruvate kinase, enzyme activity, E451W mutant enzyme; series mostly up to 57.5 µM
Outline: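 LmPYK E451W 0.2 nM; 0.5 mM PEP, 0.1 mM ADP, 7 mM MgCl2, 50 mM KCl, imidazole pH 7.2, 0.01% Tween 20, 0.05% BSA; 1 h RT; PKLight luminescence; DMSO-normalized.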

[10] = target: Cytochrome P450 3A4 (Homo sapiens) (UniProt P08684); assay: qHTS Assay for Activators of Cytochrome P450 3A4 (AID 885); conditions: recombinant CYP3A4, Luciferin-PPXE luminescence, 60 min; series mostly up to 57.1 µM; further: nearly all actives have a fitted effect of over 65% in size
Outline: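 CYP3A4 activity: Luciferin-PPXE O-dealkylation, 25uM substrate, 200mM KPO4, RT throughout. Read-out is luciferase luminescence; higher values reflect activation.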

[11] = target: Muscarinic acetylcholine receptor M1 (Rattus norvegicus) (UniProt P08482); assay: qHTS Assay for Antagonists of Acetylcholine Muscarinic M1 Receptor: Kinetic Measurement of Intracellular Calcium Response (AID 943); conditions: M1-expressing cells, kinetic intracellular calcium fluorescence; series mostly up to 35.3 µM;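 further: Fluo-4 calcium signal as peak divided by basal fluorescence over 4 min; nearly all actives have a fitted effect of over 75% in size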
Outline: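 Antagonism measured as reduction of carbachol-evoked (EC80, 100 nM final) calcium flux in rat M1-CHO cells after 10 min compound exposure. Fluo-4 signal read kinetically; ratio of maximal to basal fluorescence.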

[12] = qHTS Assay for Identification of Small Molecule Agonists for Thrombopoietin (TPO) Signaling Pathway (AID 917); conditions: TPO signaling pathway reporter cells, agonist qHTS, stimulated with TPO at its EC50; series mostly up to 38.5 µM; further: potency means the concentration at half of the fitted maximal effect
Outline: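 First, Ba/F3 cells with human TPO receptor were held overnight without IL-3. Next, compounds and TPO (26 pM final) were added. After 24 hrs at 37 C, luciferase detection reagent was added and luminescence measured following 10 min at room temperature.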

[13] = Confirmation and Secondary Assay for Modulators of Hemoglobin Beta Chain Splicing at IVS2 654 locus (AID 910); conditions: HeLa EGFP-654 splicing reporter, GFP fluorescence, 48 h; series mostly up to 46.1 µM;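 further: HeLa cells stably carrying EGFP split by mutant beta-globin IVS2-654 intron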;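 further: potency means the concentration at half of the fitted maximal effect; potency of activators that raise GFP signal by restoring correct splicing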
Outline: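 HeLa cells stably expressing EGFP interrupted by β-globin IVS2-654 intron, seeded overnight in Opti-MEM/2% FCS, then treated 2 days at 37 °C. Restored splicing read as total peak GFP intensity per well by laser scanning cytometry (488 nm excitation, 500–520 nm emission); 500 nM antisense PNA as control.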

[14] = Confirmation and Secondary Assay for Modulators of Hemoglobin Beta Chain Splicing at IVS2 705 locus (AID 930); conditions: HeLa EGFP-705 splicing reporter, GFP fluorescence, 48 h; series mostly up to 46.1 µM; further: potency means the concentration at half of the fitted maximal effect
Outline: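 HeLa cells stably carrying EGFP interrupted by mutant beta-globin IVS2-705 intron (CMV-driven) were seeded at 500 cells/well, treated next day with compound for 2 days at 37C; corrected splicing restores EGFP, read as total peak GFP intensity per well.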

[15] = MultiTox-Fluor Cytotoxicity Assay - LYMP1-001 - Dead Cells (AID 946); conditions: LYMP1-001 lymphoblastoid cells, dead-cell protease fluorescence; series mostly up to 92.2 µM; further: potency means the concentration at half of the fitted maximal effect
Outline: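 AC50 from Hill fit of concentration-response; data normalized to DMSO (basal) and 15 uM tetraoctylammonium bromide (100%). LYMP1-001 lymphoblastoid cells, 2500/well, 16 hr compound at 37 C; dead-cell protease fluorescence, Ex/Em 485/520.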

[16] = MultiTox-Fluor Cytotoxicity Assay - LYMP1-001 - Live Cells (AID 947); conditions: LYMP1-001 lymphoblastoid cells, live-cell protease fluorescence viability; series mostly up to 92.2 µM; further: potency means the concentration at half of the fitted maximal effect
[17] = Cell Viability - LYMP1-002 - Assay at 16 hr (AID 948); conditions: LYMP1-002 lymphoblastoid cell viability; series mostly up to 92.2 µM; further: potency means the concentration at half of the fitted maximal effect
Outline: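 Human lymphoblastoid cells (LYMP1-002), 2500/well, were preincubated 5 hr at 37 C, then exposed to compounds for 16 hr at 37 C in complete medium. Cellular ATP was read by CellTiter-Glo luminescence after 30 min at room temperature; AC50 from Hill fits.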

[18] = Cell Viability - LYMP2-001 (AID 921); conditions: LYMP2-001 lymphoblastoid cell viability; series mostly up to 92.2 µM; further: nearly all actives have a fitted effect of over 70% in size; further: potency means the concentration at half of the fitted maximal effect
Outline: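 Human lymphoblastoid cells (Coriell), 2500 per well, were preincubated 5 hr at 37 C, then exposed to compounds in complete medium for 24 hr at 37 C. Cellular ATP was read by CellTiter-Glo luminescence; AC50 from Hill fits of concentration-response data.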

Measured: Potency

Cytochrome P450 2C9 (Homo sapiens), sequence (P11712 whole entry, looked up): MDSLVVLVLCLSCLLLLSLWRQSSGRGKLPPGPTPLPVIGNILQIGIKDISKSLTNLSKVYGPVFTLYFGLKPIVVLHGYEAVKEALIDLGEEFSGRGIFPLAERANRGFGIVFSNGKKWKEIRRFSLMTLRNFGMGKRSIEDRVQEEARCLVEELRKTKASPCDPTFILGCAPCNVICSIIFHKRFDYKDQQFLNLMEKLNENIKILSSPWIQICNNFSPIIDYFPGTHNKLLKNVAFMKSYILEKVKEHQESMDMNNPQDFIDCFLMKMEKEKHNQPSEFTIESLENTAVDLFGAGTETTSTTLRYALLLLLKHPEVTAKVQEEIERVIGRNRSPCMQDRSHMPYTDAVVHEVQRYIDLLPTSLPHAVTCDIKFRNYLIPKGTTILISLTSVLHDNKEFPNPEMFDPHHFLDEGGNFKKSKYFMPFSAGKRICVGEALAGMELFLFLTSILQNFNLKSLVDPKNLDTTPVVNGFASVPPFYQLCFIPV
Muscarinic acetylcholine receptor M1 (Rattus norvegicus), sequence (P08482 whole entry, looked up): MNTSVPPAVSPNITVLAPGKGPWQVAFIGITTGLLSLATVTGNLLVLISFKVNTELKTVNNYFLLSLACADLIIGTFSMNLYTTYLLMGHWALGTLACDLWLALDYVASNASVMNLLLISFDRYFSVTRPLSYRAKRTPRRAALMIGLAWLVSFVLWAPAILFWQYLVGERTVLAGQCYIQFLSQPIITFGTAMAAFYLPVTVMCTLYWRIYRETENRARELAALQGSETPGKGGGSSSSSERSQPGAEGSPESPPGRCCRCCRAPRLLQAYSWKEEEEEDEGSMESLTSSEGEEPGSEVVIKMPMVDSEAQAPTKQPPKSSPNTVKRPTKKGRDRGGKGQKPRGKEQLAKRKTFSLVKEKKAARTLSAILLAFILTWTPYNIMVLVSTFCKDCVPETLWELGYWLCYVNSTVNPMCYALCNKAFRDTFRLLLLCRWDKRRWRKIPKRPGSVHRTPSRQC
Pyruvate kinase (Leishmania mexicana), sequence (Q27686 2-499 E452W): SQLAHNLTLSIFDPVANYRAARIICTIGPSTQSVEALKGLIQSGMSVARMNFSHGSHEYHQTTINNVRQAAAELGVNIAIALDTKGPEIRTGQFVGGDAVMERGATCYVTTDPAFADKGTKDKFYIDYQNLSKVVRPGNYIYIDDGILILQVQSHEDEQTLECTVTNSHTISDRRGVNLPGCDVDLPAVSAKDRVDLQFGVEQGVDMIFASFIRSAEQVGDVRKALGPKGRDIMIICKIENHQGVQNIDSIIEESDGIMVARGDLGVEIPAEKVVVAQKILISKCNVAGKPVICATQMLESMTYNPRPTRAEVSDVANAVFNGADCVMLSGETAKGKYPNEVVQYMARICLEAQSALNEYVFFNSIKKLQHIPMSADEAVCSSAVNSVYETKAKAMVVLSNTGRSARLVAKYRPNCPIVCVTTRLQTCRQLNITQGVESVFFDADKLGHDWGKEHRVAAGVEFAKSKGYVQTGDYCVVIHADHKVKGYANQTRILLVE
Guanine nucleotide-binding protein G(i) subunit alpha-1 (Homo sapiens), sequence (P63096 whole entry, looked up): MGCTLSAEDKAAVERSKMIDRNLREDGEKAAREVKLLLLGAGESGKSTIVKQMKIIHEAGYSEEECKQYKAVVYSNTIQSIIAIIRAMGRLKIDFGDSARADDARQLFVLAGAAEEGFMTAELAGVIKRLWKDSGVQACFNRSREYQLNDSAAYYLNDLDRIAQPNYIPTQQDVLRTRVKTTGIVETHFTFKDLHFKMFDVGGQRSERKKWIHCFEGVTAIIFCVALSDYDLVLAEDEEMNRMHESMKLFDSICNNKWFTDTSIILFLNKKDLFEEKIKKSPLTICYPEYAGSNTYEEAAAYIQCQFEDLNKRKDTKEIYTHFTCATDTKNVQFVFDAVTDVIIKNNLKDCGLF
Cytochrome P450 2C19 (Homo sapiens), sequence (P33261 whole entry, looked up): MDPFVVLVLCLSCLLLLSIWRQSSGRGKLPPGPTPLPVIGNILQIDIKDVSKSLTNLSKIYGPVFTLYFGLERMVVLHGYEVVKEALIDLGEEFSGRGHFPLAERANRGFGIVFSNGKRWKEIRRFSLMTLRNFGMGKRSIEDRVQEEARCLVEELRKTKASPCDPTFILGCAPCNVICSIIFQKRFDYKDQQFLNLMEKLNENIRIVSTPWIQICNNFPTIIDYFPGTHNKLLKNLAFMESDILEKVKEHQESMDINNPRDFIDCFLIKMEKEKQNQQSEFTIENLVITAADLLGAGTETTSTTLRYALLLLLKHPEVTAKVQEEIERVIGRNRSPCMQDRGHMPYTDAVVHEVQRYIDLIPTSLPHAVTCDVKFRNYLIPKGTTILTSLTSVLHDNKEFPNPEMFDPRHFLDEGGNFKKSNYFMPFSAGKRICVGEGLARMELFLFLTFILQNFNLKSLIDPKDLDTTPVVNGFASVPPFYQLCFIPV
Cytochrome P450 3A4 (Homo sapiens), sequence (P08684 whole entry, looked up): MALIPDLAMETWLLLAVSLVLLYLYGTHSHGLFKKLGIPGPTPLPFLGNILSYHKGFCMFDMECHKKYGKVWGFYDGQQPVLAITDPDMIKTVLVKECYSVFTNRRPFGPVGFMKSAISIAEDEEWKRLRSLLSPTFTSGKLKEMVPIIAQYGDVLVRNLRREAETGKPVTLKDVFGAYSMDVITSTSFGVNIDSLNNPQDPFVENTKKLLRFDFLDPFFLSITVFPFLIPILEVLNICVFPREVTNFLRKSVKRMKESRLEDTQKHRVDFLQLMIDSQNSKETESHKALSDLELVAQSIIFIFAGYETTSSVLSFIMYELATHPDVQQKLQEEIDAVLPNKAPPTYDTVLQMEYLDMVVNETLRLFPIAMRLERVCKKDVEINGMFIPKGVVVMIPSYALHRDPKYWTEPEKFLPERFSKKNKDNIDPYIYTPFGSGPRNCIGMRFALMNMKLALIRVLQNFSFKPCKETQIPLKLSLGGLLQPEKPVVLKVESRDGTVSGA
Cytochrome P450 2D6 (Homo sapiens), sequence (P10635 whole entry, looked up): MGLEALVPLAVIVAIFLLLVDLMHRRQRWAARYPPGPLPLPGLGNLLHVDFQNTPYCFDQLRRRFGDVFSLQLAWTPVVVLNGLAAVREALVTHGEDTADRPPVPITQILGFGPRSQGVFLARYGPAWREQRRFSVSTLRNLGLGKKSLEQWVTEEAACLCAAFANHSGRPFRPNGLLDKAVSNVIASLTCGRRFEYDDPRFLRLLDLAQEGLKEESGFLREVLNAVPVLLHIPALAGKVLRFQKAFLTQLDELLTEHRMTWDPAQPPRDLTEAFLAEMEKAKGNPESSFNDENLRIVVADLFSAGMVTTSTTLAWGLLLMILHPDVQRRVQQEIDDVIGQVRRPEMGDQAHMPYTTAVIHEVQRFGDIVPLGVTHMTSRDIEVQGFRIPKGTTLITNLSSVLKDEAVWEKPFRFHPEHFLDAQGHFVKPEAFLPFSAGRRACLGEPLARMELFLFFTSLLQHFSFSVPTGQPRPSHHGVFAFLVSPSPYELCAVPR

C[C@H](Cc1ccc(O)c(O)c1)[C@@H](C)Cc1ccc(O)c(O)c1
active: [2] 1.58 µM | [4] 25.1 µM | [5] 7.94 µM | [6] 6.31 µM | [7] 5.01 µM
inactive: [1] | [3] | [8] | [9]

O=C1c2ccccc2-c2n[nH]c3cccc1c23
active: [3] 3.98 µM
inactive and 398 nM (active): [4]
inactive: [2] | [10] | [6] | [11] | [8] | [9]

Nc1nc(OCc2ccccc2)c2[nH]cnc2n1
inactive: [1] | [12] | [11] | [8] | [9]

CC(C)c1ccc2c(c1)c(SC(C)(C)C)c(CC(C)(C)C(=O)O)n2Cc1ccc(Cl)cc1
inactive: [1] | [10] | [8] | [9]

NNc1nncc2ccccc12
inactive: [1] | [10] | [5] | [13] | [14]
active: [12] 0.0398 µM

O=C(CCc1ccc(O)cc1)c1c(O)cc(O)cc1O
active: [2] 2.51 µM | [3] 2 µM and 15.8 µM | [6] 3.98 µM
inactive: [1] | [10] | [13] | [12] | [14] | [11] | [8] | [9]

Cc1cc(C2CCCCC2)n(O)c(=O)c1
inactive: [3] | [13] | [14]

CCCCC(CC)COC(=O)C(C#N)=C(c1ccccc1)c1ccccc1 (stereo not given)
inactive: [3] | [15] | [16] | [17]

CN(C)c1ccc2nc3ccc(=[N+](C)C)cc-3sc2c1
active: [18] 10 µM | [15] 10 µM | [16] 10 µM | [17] 12.6 µM

O=c1oc2cc(O)ccc2s1
inactive: [3] | [13] | [14]

C[C@@H](N)C1CCC(C(=O)Nc2ccncc2)CC1 (stereo not given in full)
inactive: [10]
active: [3] 15.8 µM

Nc1cc(C(Cl)=C(Cl)Cl)c(S(N)(=O)=O)cc1S(N)(=O)=O
inactive: [13] | [14]

CCCc1cc(=O)[nH]c(=S)[nH]1
inactive: [3] | [6] | [13] | [18] | [14] | [15] | [16] | [17]

S=c1nc[nH]c2nc[nH]c12
inactive: [3]
active: [13] 3.16 µM | [14] 6.31 µM

Cc1ncc([N+](=O)[O-])n1CC(C)O (stereo not given)
inactive: [3] | [13] | [14]

COC(=O)C1=C(C)NC(C)=C(C(=O)OC(C)C)C1c1cccc2nonc12 (stereo not given)
inactive: [10]

Cc1cc2cc3c(C)cc(=O)oc3c(C)c2o1
active: [3] 3.98 µM
inactive: [10] | [13] | [14]
